HEK cytotox = cytotoxic compounds in HEK 293 cells; HEK 293 viability, ATP luminescence (CellTiter-Glo), 48-72 h; Potency, µM (highest dose often 115 µM), for inactives: at the highest dose activity change, negative = cytotoxicity, actives largely listed as inhibitors; AID 1345083; 94,000 tested, 6.6% active; also: % is scaled to controls: 0 for no effect and ±100 for the full control effect; nearly all actives have a fitted effect of over 60% in size
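CellTiter-Glo luminescence (cellular ATP) was read after 48 or 72 hr of compound exposure at 37 degree Celsius. Cells were HEK 293 plated at 250 cells/well.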
NPR1 antag = antagonists of human natriuretic peptide receptor Npr1; 76,000 tested, 1.6% active; Potency, µM (highest dose often 46.3 µM), for the others: at the top dose activity change, negative = inhibition, actives largely listed as inhibitors; P16066; HEK293 hNpr1 GloSensor cGMP, ANP-stimulated luminescence; AID 1347048; calls by dose curve; also: % is scaled to controls: 0 for no effect and ±100 for the full control effect; nearly all actives have a fitted effect of over 60% in size
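Compound pre-incubated 30 min at room temperature on GloSensor-loaded HEK293 cells stably carrying hNpr1 and the pGS-40F cGMP biosensor. Stimulation uses hNppA at 0.1 nM final; luminescence is taken at baseline and 20 min post-agonist.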
FLuc inh-1 = inhibitors of firefly (Photinus pyralis) luciferase; Potency, µM (series often up to 115 µM), hits mostly inhibitors; AID 1347043; P08659; 76,000 tested, 2.5% active; purified P. pyralis luciferase, luminescence, biochemical; also: % is scaled to controls: 0 for no effect and ±100 for the full control effect; nearly all actives have a fitted effect of over 65% in size
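Purified 10nM P. pyralis luciferase with 10uM D-luciferin and 10uM ATP in 50mM Tris acetate pH 7.5, 10mM Mg acetate, 0.01% Tween-20, 0.05% BSA. qHTS titration; luminescence read by CCD imager.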
NIH3T3 tox = cytotoxic compounds in NIH 3T3 cells; NIH 3T3 viability, CellTiter-Glo ATP luminescence, 48-72 h; Potency, µM (top dose mostly 96.7 µM), for inactives: at the top dose activity change, negative = cytotoxicity, actives largely listed as inhibitors; 94,000 tested, 4.3% active; AID 1345082; also: % is scaled to controls: 0 for no effect and ±100 for the full control effect; nearly all actives have a fitted effect of over 55% in size
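Cytotoxicity was measured by CellTiter-Glo ATP luminescence after 48 or 72 h compound exposure at 37 °C. Mouse NIH 3T3 fibroblasts were seeded at 400 cells/well and dosed by 23 nL pin transfer.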
GPT2 inh = inhibitors of human GPT2 alanine aminotransferase; Q8TD30; Recombinant GPT2, coupled pyruvate oxidase/HRP Amplex Red fluorescence; Potency, µM (highest dose often 57.7 µM), inactives show at the top dose activity change, negative = inhibition, usual class: inhibitors; 100,000 tested, 0.25% active; also: % is scaled to controls: 0 for no effect and ±100 for the full control effect; nearly all actives have a fitted effect of over 60% in size
Target sequence (Q8TD30 whole entry, looked up): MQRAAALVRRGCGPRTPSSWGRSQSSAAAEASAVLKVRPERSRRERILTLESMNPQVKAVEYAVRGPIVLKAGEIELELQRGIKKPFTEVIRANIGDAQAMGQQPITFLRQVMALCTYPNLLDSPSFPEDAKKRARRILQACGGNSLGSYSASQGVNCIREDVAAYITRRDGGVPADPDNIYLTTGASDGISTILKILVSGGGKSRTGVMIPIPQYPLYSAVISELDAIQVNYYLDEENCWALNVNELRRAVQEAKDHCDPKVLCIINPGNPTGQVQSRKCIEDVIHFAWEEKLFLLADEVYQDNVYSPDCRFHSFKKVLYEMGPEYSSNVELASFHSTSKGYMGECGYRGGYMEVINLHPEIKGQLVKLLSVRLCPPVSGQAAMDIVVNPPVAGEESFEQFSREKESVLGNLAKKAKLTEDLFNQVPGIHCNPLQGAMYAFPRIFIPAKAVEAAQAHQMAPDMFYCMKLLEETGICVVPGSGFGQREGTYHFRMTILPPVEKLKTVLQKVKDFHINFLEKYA
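Fluorescence read-out: pyruvate from GPT2 turnover coupled to pyruvate oxidase, HRP and Amplex Red (0.2mM ThPP, 0.2U/mL PO and HRP, 50uM Amplex final). Substrates 250uM a-KG, 2mM L-alanine; enzyme 10ng/uL; 30 min RT.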
FLuc SDR no ATP = binders stabilizing firefly luciferase, without ATP. shares compounds with FLuc inh-1. Purified FLuc-C-HiBiT, Nano-Glo HiBiT luminescence, no ATP. Potency, µM (highest dose often 32.7 µM), without a hit: at the highest dose activation (signal gain), usual class: activators. 1,300 tested, 7.8% active. AID 1963318; also: nearly all actives have a fitted effect of over 55% in size
FLuc SDR ATP = firefly luciferase binding stabilization, ATP added. purified FLuc-C-HiBiT + ATP, HiBiT complementation luminescence. shares compounds with FLuc inh-1. 1,300 tested, 8.7% active. Potency, µM (highest dose often 32.7 µM), inactives show at the top dose activation (gain of signal), hits mostly activators. AID 1963319;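 also: signal reports ligand binding via conformational change of the enzyme rather than luciferase catalysis; % of control where 0% means no effect; nearly all actives have a fitted effect of over 55% in size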
FLuc inh-2 = firefly luciferase enzyme inhibition. Potency, µM (highest dose often 32.7 µM), without a hit: top-dose activity change, negative = inhibition, actives largely listed as inhibitors. shares compounds with FLuc inh-1. AID 1963320. 1,300 tested, 42% active. purified FLuc-C-HiBiT enzyme, luciferin luminescence; also: % is scaled to controls: 0 for no effect and ±100 for the full control effect; nearly all actives have a fitted effect of over 70% in size
The depositor's hits bear a star; i = inactive; ? = inconclusive; . = no result given; [ ] = remark or other dose. Rows were chosen to be rich in hits. Some 10% of all compounds tested hit in one or more screens of this group. Unless noted, calls follow the shape of the dose curve; as a rule, active = well fitted curve in the direction sought with a large enough effect; inconclusive = small, poorly fitted or top-dose-only effect, or another doubt; inactive = no such curve, though single readings can be large; an effect the other way counts as inactive or inconclusive. Potency is read from the fitted curve at half-maximal effect.

SMILES	HEK cytotox	NPR1 antag	FLuc inh-1	NIH3T3 tox	GPT2 inh	FLuc SDR no ATP	FLuc SDR ATP	FLuc inh-2
Cc1nc(C2CC2)ncc1C(=O)N1CCC2(CC1)OCCCC2O (centres undefined)	-9%	8%	i	3%	4%	.	.	.
CC(C)c1noc(-c2nc(-c3ccc4c(c3)OCO4)no2)n1	?	?	3.5µM*	-24%	i	16%	17%	7.9µM*
CN1c2cc(C(=O)Nc3cccc(Cl)c3)ccc2C(=O)N2CCCCCC21 (centres undefined)	?	-24%	10µM*	?	i	10%	11%	?
CCc1ccc2oc(-c3cccc(NC(=O)c4cc5ccccc5o4)c3)nc2c1	.	.	.	.	.	21%	18%	?
c1cncc(Nc2cc3c(cn2)CN(Cc2ccn[nH]2)CCN3)c1	.	.	.	.	.	21%[49.3 µM]	14%[49.3 µM]	?
CN1CC(=O)N(C2CCNCC2)Cc2c(NC3CCC3)ncnc21	-6%	.	.	-13%	?	.	.	.
COc1ccccc1OCc1nc2ccccc2n1Cc1ccccc1	.	.	.	.	.	15%	9%	?
CC(C)(C)n1cc(-c2cc(C(=O)N3C[C@H]4CC[C@H]3C4)c3ccccc3n2)cn1	?	-10%	2.8µM*	?	0%[11.5 µM]	?	?	7µM*
Cc1ccc(NC(=O)Nc2ccc(C)n(CC(=O)N3CCC(C)CC3)c2=O)cc1	?	-18%	4.5µM*	-17%	i	?	?	3.9µM*
COc1ccc(-c2ccc3ncc(Nc4cc(F)cc(N5CCOCC5)c4)n3n2)cc1OC	?	2%	8.9µM*	18µM*	?	19%	12%	?
COCCNc1cc(-c2cncc(C(=O)N3CCOCC3)n2)c2cc[nH]c2n1	-1%	-2%	i	-22%	i	.	.	.
CCOc1ccccc1CN1CCC2(CCN(C(=O)Cc3cccc(Cl)c3)CC2)Oc2ccccc21	-18%	-1%	i	-12%	i	.	.	.
CC(C)NC(=O)N1CCCC(c2noc(COc3ccccc3F)n2)C1 (centres undefined)	-8%	0%	i	-21%	i	.	.	.
O=C(Nc1ccccc1)C1CCN(C(=O)c2ncn3c2COC(c2ccccc2)C3)CC1 (centres undefined)	-30%	?	2µM*	i	i	15%	1.6µM*	1.6µM*
Cc1ccc(NC(=O)c2ccc3snnc3c2)cc1C	.	.	.	.	.	18%	?	?
CCN1c2cc(C(=O)Nc3ccc(N(C)C)cc3)ccc2C(=O)N2CCCCC21 (centres undefined)	45µM*	-12%	11µM*	?	-29%	11%	11%	?
COCC(=O)Nc1cc(-c2ccncc2)nn1-c1ccccc1	-10%[172 µM]	.	.	-25%[138 µM]	i	.	.	.
CCOC(=O)C1CCN(C(=O)c2cn3cc(-c4cccnc4)sc3n2)CC1	?	.	.	-15%	i	.	.	.
COc1ccc(OC)c2nc(-c3cccc(Cl)c3)c(CN3CCCC(O)C3)cc12 (centres undefined)	?	-3%	i	?	i	.	.	.
CC(C)COc1ccc(C(=O)Nc2onc3c2CCCC3)cc1	.	.	.	.	.	28%	?	2µM*
CSc1ccc(C(=O)Nc2ccc(-c3nc4ccccc4s3)c(O)c2)cc1	.	.	.	.	.	11%	11%	-2%
c1c(CN2CCCC3(CCCO3)CC2)nn2c1CNCCC2 (centres undefined)	-10%	2%	i	3%	-16%	.	.	.
COC(=O)[C@@H]1Cc2ncn(Cc3ccc(Cl)cc3)c2CN1C(=O)c1ccc(C#N)cc1	-9%[172 µM]	4%[70.6 µM]	i	?	-6%[88.5 µM]	.	.	.
COc1cc([C@@H]2c3cc4c(cc3[C@H](O)[C@@H](CO)[C@@H]2C(=O)NCC2CC2)OCO4)cc(OC)c1OC	?	-20%	i	?	i	.	.	.
Cc1ccc(C(=O)Nc2ccc3oc(-c4ccccc4C)nc3c2)cc1	.	.	.	.	.	14%	9%	-1%
SMILES	HEK cytotox	NPR1 antag	FLuc inh-1	NIH3T3 tox	GPT2 inh	FLuc SDR no ATP	FLuc SDR ATP	FLuc inh-2
COc1cccc(Nc2ncc(-c3ccccc3OC)c3c2OCC3)c1	?	-15%[70.6 µM]	i	?	-21%[88.5 µM]	.	.	.
Cc1nnc(CN(C)c2ccc(-c3nc(CCCc4ccccc4)no3)cn2)o1	?	?	?	-8%	-6%	.	.	.
O=C(NC1CCN(Cc2cccc(-c3ccc(F)cc3F)c2)CC1)C1CCCC1	-17%	.	.	-19%	.	.	.	.
COc1ccc(-c2cc3c(=O)n(CCNC(=O)c4c(F)cccc4F)ccn3n2)cc1	-28%	-21%	4µM*	-26%	i	?	?	5µM*
O=C(Nc1ccncn1)[C@@H]1C[C@@H](c2ccc(F)cc2)N(CCOc2ccccc2)C1	?	?	i	?	-1%[88.5 µM]	.	.	.
CCCOc1cccc(C(=O)Nc2ccc(-c3nc4ccccc4s3)c(Cl)c2)c1	.	.	.	.	.	9%	9%	?
CCNC(=O)N[C@@H]1C=C[C@@H](c2c(C)nn(-c3ccc(F)cc3)c2C)C1	89µM*	20µM*	6.3µM*	?	i	26%[49.3 µM]	?	?
